Screening data (PubChem)
This excerpt belongs to a sample that is enriched for hits.
CHX counter: counter-screen hit for Shiga toxin inhibitors, cycloheximide | cell reporter, cycloheximide protein synthesis inhibition counterscreen | actives 12% (n = 300,000) | max response, %; in the data active = max response mostly above about 13%, no sharp cut-off; inactive = mostly below about 14%; also: read at 38.3 µM for the half of the compounds with a filed dose; 0% is about no effect
Sm TGR inh: S. mansoni TGR enzyme inhibition; Q962Y6; purified TGR, DTNB reduction, TNB absorbance 405 nm; Potency, µM (titrated, usually from 114 µM), for the others: top-dose activity change, negative = inhibition, hits mostly inhibitors; actives 3% (n = 360,000); AID 485364; also: potency is read from the fitted curve at half-maximal effect; % is scaled to controls: 0 for no effect and ±100 for the full control effect; nearly all actives have a fitted effect of over 60% in size
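TGR 20 nM + NADPH 100 uM (dispensed conc.), cpd preinc 15 min RT; start with NADPH (500 uM addition) then DTNB (15 mM addition). Kinetic TNB absorbance, 405 nm filter. Four-parameter Hill fit across titration.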
TbPYK inhibitor: blocks Trypanosoma brucei pyruvate kinase | Q57TT1 | TbPYK enzyme, Kinase-Glo Plus ATP luminescence, 45 min | Potency, µM (highest dose often 76.8 µM), inactives show at the highest dose activity, negative = inhibition, most hits filed as inhibitors | actives 0.12% (n = 410,000); also: potency is read from the fitted curve at half-maximal effect; % is scaled to controls: 0 for no effect and ±100 for the full control effect; nearly all actives have a fitted effect of over 50% in size
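Assay buffer: 50 mM TEA pH 7.2, 100 mM KCl, 10 mM MgCl2, 0.05% BSA, 0.01% Tween-20. Pyruvate kinase from T. brucei plus substrate met compound, then ADP (130 uM final). Luminescence was read post 45 min RT.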
FBPA Giardia inh: Giardia lamblia aldolase inhibition | A8B2U2 | purified Giardia FBPA | Potency, µM (series often up to 59.6 µM), for inactives: at the top dose activity, negative = inhibition, usual class: inhibitors | actives 0.71% (n = 290,000); also: potency is read from the fitted curve at half-maximal effect; % is scaled to controls: 0 for no effect and ±100 for the full control effect; nearly all actives have a fitted effect of over 55% in size
Target sequence (A8B2U2 whole entry, looked up): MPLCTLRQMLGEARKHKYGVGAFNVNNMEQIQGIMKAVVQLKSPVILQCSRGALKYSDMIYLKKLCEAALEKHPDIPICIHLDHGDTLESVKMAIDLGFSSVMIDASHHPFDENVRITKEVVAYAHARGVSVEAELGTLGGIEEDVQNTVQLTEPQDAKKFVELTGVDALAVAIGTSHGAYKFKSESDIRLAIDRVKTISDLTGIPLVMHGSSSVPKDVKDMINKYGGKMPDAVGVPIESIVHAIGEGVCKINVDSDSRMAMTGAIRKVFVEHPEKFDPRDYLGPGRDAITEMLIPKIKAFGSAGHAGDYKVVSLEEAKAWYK
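40 nM FBPA preincubated 10 min at RT with compound (up to 57.5 uM final), then substrate plus GAPDH/TPI/NAD/arsenate coupling and diaphorase/resazurin added. Fluorescence read after 20 min at RT, 525/598 nm.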
LmPK inh: LmPK (Leishmania mexicana) enzyme inhibition | Q27686 | purified LmPK, Kinase-Glo ATP luminescence, 1 h | Potency, µM (series often up to 57.5 µM), without a hit: at the top dose activity change, negative = inhibition, actives largely listed as inhibitors | actives 0.37% (n = 290,000) | AID 1721; also: potency is read from the fitted curve at half-maximal effect; % is scaled to controls: 0 for no effect and ±100 for the full control effect
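qHTS format; LmPK 0.1 nM; substrates PEP 0.5 mM and ADP 0.1 mM. One-hour room-temperature incubation, then coupled luciferase luminescence; 0.5 nM enzyme wells mark activation.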
Shiga toxin inh: inhibitors of Shiga toxin in Vero cells; Vero cells, Shiga toxin protein synthesis inhibition reporter; inhibition, % at 38.7 µM; actives 9.2% (n = 290,000); AID 2315; in the data active = inhibition mostly above about 28%, no sharp cut-off; inactive = mostly below about 43%; also: 0% is about no effect
Numbers without * were called inactive; i = inactive; ? = inconclusive; · = no result shown; [ ] = dose if it differs, or a comment. Unless noted, calls follow the shape of the dose curve; as a rule, active = well fitted curve in the direction sought with a large enough effect; inconclusive = small, poorly fitted or top-dose-only effect, or another doubt; inactive = no such curve, though single readings can be large; an effect the other way counts as inactive or inconclusive.

SMILES | CHX counter | Sm TGR inh | TbPYK inhibitor | FBPA Giardia inh | LmPK inh | Shiga toxin inh
C=C1C(=O)OC2C1CCC(C)C1C=CC(=O)C12C (stereo not drawn) | · | · | 2% | · | · | ·
COc1ccc(-c2cc(C(=O)Nc3ccc4c(c3)OCO4)no2)cc1OC | 14 | -10% | -6% | 10% | -2% | 13
Cc1ccc(C(=O)Nc2nc(-c3ccco3)c(-c3ccco3)s2)o1 | · | 4.5µM* | -17% | · | · | ·
CC(C)CC(CO)N1CCN(C(=O)c2ccc(Cl)cc2)CCC1=O (stereo not drawn) | · | · | 4% | · | · | ·
COc1ccc(C2/C=C\CN([S+](=O)([O-])c3ccc4ccccc4c3)C(C)C(=O)N2Cc2ccc(F)cc2)cc1 (stereo not drawn) | 84 | · | · | -3% | · | 149*
CNc1ncc(Cc2ccccc2)s1 | -3 | -3% | 2% | 1% | 0% | 11
Cn1ccc(C(=O)Oc2ccc(C(=O)Nc3ccc(F)cc3F)cc2)n1 | 26* | -2% | -1% | -3% | -21% | 53
CN(CC(=O)NCCc1ccccc1)Cc1ccco1 | 32* | 0% | 1% | 1% | -2% | 99*
COC(=O)C(Cc1ccc(O)cc1)NC(=O)C(C)NC(=O)c1ccc(C(C)(C)C)cc1 (stereo not drawn) | 9 | 2% | -1% | -8% | 1% | 20
COc1cccc(NC(=O)CSc2nnc(-c3cccc(OC)c3)o2)c1 | · | 8% | 2% | · | · | ·
Clc1cccc2sc(N3CCOCC3)nc12 | · | · | -5% | · | · | ·
CCn1nc(C)c(CN2CCCC(CNS(=O)(=O)c3ccc(OC)cc3)C2)c1C (stereo not drawn) | 21 | -3% | 2% | · | -11% | -23
Cc1cccc(S(=O)Cc2ccc(C(=O)N3CCOCC3)o2)c1 (stereo not drawn) | -13 | 45µM* | -7% | · | -3% | -4
CN(C)C(CNC(=O)c1ccc(S(=O)(=O)Nc2ccccc2F)cc1)c1ccccc1 (stereo not drawn) | -1 | 6% | 0% | · | 1% | -12
COc1cccc(CC(=O)N2CCC(n3nccc3NC(=O)C3CC3)CC2)c1 | 17 | 0% | 1% | · | -1% | 12
O=C1S/C(=C\C=C\c2ccco2)C(=O)N1c1ccccc1 | 38* | 45µM* | -16% | -25% | -2% | 59*
Cc1nn(S(=O)(=O)c2ccc(C(C)(C)C)cc2)c(C)c1S(=O)(=O)N1CCC(C)CC1 | · | 2% | -4% | · | · | ·
OCCC1CN(CC#Cc2ccccc2)CCN1Cc1ccccc1F (stereo not drawn) | -3 | 20µM* | 5% | 3% | 3% | 4
COc1cccc(-c2nccc(NCCc3c[nH]c4ccc(OC)cc34)n2)c1 | · | · | · | -21% | · | ·
COCC1CCN(C(=O)CCc2nnc(C3(c4ccc(Cl)cc4)CCC3)o2)CC1 | 15* | 0% | 2% | 6% | 4% | 33
O=C(CNc1cccc2ccccc12)N/N=C/c1ccc([N+](=O)[O-])o1 | 10* | ? | 3% | ? | 2% | 14
CCOc1ccc(N=Cc2c(O)cc(C)oc2=O)cc1 | -3 | -11% | 0% | -1% | -6% | -4
CCCCCOc1ccc(NC2=CC(=O)CCC2)cc1 | 4 | -3% | -3% | 7% | -2% | 42
O=C(Nc1ccncc1)c1cccn(Cc2ccccc2)c1=O | 10 | ? | 3% | 2% | 3% | 16
CCC(C)N1CC(O)=C(c2nc3ccccc3[nH]2)C1=N (stereo not drawn) | 19 | -1% | -2% | -5% | -1% | 84*
SMILES | CHX counter | Sm TGR inh | TbPYK inhibitor | FBPA Giardia inh | LmPK inh | Shiga toxin inh
CC(=O)Nc1ccc(S(=O)(=O)N2C(C)CCCC2C)cc1 (stereo not drawn) | -2 | -16% | -6% | 0% | 0% | 24
CCN(CC)CCCN1C=C2C(=O)C(C)(OC(=O)CCc3ccccc3)C(=O)C=C2C=C1c1ccc(C#N)cc1 (stereo not drawn) | -2 | 40µM* | -7% | ? | -1%[11.5 µM] | -1
COc1ccc(C)cc1-n1cnc2cc(C(=O)NC3CCCCCC3)ccc21 | · | -3% | -2% | · | · | ·
O=C1CC(c2ccco2)CC2=C1C=Nc1ccccc1N2 (stereo not drawn) | 21 | 40µM* | -10% | 0% | -1% | 19
CCN(CC)C(=O)Cn1c(=O)n(-c2ccc(OC)cc2OC)c(=O)c2c(C)c(C(=O)N(CC)CC)sc21 | · | 0% | 1% | · | · | ·
CN(C)c1ncc2ncc(=O)n(Cc3cccs3)c2n1 | · | · | -7% | 1% | · | ·
COc1ccc(N2CC(NC(=O)c3ccc(S(=O)(=O)N4CCOCC4)cc3)CC2=O)cc1OC (stereo not drawn) | · | 1% | 5% | · | · | ·
COc1cccc2cc(C(=O)C3=C(O)C(=O)N(Cc4ccco4)C3c3cccnc3)oc12 (stereo not drawn) | -4 | 25µM* | 4% | 10% | 8% | 30
Cc1ccc(N(Cc2cccs2)C(=O)c2ccco2)cc1 | · | 0% | 3% | · | · | ·
COc1ccc(/C=C/c2c(-c3ccc(OC)cc3)oc3cccnc23)cc1 | 16* | 0% | 1% | -3% | 0% | 31*
Nc1oc2ccccc2c(=O)c1-c1ccc2c(c1)OCO2 | 41* | 15% | 2% | -7% | -3% | 72*
Cc1ccc(C)c(NC(=O)c2cnn(-c3ccccc3)c2C)c1 | 40* | 5% | -7% | -3% | -2% | ·
O=C(Nc1cccc(C(=O)NC2CC2)c1)c1ccccc1 | · | · | -3% | · | · | ·
O=C(NCCc1ccccc1Cl)c1cc2ccccn2n1 | · | -4% | 1%[15.4 µM] | · | · | ·
CN(C)CCNc1oc(COc2ccc(Cl)cc2)nc1C#N | 6 | 28µM* | -1% | 2% | -8% | -27
CC1=Nc2cc(C(=O)NCCc3ccc(Cl)cc3)ccc2Sc2ccc(C)cc21 | · | -2% | -4% | · | · | ·
CCC(Sc1nnc(C)n2c1cc1occc12)C(=O)Nc1ccccc1F (stereo not drawn) | · | -7% | 1% | · | · | ·
CC(Oc1ccc(Cl)cc1Cl)c1nc(-c2ccc(NC(=O)c3ccccn3)cc2)no1 (stereo not drawn) | 28* | -3% | 3% | 0% | -20% | 71*
